Measurements reported in PubChem BioAssay (NCATS).
“And” between values parts separate entries of the source, which are not always exact repeats. Identical values can stand only once. Records with an inconclusive call do not appear. The source holds several records for some structures; these can differ, active in one and inactive in another. The source made the active and inactive calls. Calls come from the whole dose curve; as a rule, active = well fitted curve in the direction sought with a large enough effect; inconclusive = small, poorly fitted or top-dose-only effect, or another doubt; inactive = no such curve, though single readings can be large; an effect the other way counts as inactive or inconclusive.

What was measured:
[1] = molecular target: Cytochrome P450 3A7 (Homo sapiens) (UniProt P24462); assay: Cytochrome P450 family 3 subfamily A member 7 (CYP3A7) small molecule antagonists: luciferase biochemical qHTS assay (AID 1963596); note: % is set by controls: 0 for no effect and ±100 for the full control effect; nearly all actives have a fitted effect of over 40% in size
Sequence of Cytochrome P450 3A7 (Homo sapiens) (P24462 whole entry, looked up): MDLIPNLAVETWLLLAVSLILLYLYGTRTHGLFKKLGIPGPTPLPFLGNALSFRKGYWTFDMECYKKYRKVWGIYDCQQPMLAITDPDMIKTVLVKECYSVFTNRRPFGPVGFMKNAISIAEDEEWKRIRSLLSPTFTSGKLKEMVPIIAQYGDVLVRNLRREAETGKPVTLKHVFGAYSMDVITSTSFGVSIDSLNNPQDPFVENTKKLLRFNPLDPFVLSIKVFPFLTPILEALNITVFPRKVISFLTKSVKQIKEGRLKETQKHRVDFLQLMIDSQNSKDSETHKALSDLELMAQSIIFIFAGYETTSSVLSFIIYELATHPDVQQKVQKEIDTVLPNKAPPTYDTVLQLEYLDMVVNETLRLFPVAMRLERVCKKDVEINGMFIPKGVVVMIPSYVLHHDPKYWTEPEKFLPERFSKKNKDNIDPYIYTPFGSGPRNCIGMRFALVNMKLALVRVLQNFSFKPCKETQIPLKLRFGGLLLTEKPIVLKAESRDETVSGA
How it was run: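 Luminescence from luciferin released by CYP3A7 from a proluciferin substrate, read 20 min after detection reagent. Compound and enzyme-substrate mix sat 10 min before NADPH regeneration solution; reaction ran 1 h at room temperature.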

[2] = Viability qHTS for spleen associated tyrosine kinase inhibitor (SYKi) naive MV4-11 cells (AID 1963823); note: nearly all actives have a fitted effect of over 40% in size; note: potency is the fitted concentration of half-maximal effect
How it was run: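 CellTiter-Glo luminescence, 10 min room-temperature incubation, gave viability. Cells: naive MV4-11 (500/well), treated 72 hr at 37 C, 5% CO2.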

[3] = Viability qHTS for spleen associated tyrosine kinase inhibitor (SYKi) drug resistant MV4-11 cells (AID 1963824); note: nearly all actives have a fitted effect of over 35% in size; note: potency is the fitted concentration of half-maximal effect
How it was run: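 SYK inhibitor-resistant MV4-11 AML cells, 500 per well, added to predispensed compounds and incubated 72 hr at 37 C, 5% CO2. Viability measured by CellTiter-Glo luminescence after 10 min at room temperature.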

[4] = Quantitative highthroughput screen to assess conditional lethalithy of NOMO1 cells grown in RPMI1640 with untreated serum (RPMI+s) (AID 1963876);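 note: 100% = DMSO wells and 0% = empty wells without cells; nearly all actives have a fitted effect of over 35% in size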
How it was run: (§1)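 Each medium arm—HPLM with 10% dialyzed FBS, or RPMI1640 with 5 mM glucose and 10% untreated or dialyzed FBS—was screened against an 11-point, 3-fold compound titration for 48 h at 37 °C, with CellTiter-Glo luminescence as endpoint.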

[5] = Quantitative highthroughput screen to assess conditional lethalithy of NOMO1 cells grown in Human Plasma-Like Medium with dialyzed fetal bovine serum (HPLM+ds) (AID 1963878);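 note: 100% = DMSO wells and 0% = empty wells on each plate; nearly all actives have a fitted effect of over 35% in size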
How it was run: as §1

[6] = Quantitative highthroughput screen to assess conditional lethalithy of P12 Ichikawa cells grown in Human Plasma-Like Medium with dialyzed fetal bovine serum (HPLM+ds) (AID 1963879); details: Potency: viability; note: nearly all actives have a fitted effect of over 35% in size; note: potency is the fitted concentration of half-maximal effect; for Viability: series mostly up to about 46 µM
How it was run: as §1

[7] = Quantitative highthroughput screen to assess conditional lethalithy of P12 Ichikawa cells grown in RPMI1640 with untreated serum (RPMI+s) (AID 1963881); details: Potency: viability
How it was run: as §1

[8] = Cellular viability qHTS for adrenocortical cancer (ACC) cell line SW-13 (AID 1963989); details: SW-13 ACC cells viability, CellTiter-Glo, 48 h; activity (max response): stronger effect = lower value;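 note: cells grown in serum-free medium with ITS supplement; % is set by controls: 0 for no effect and ±100 for the full control effect; nearly all actives have a fitted effect of over 65% in size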
How it was run: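 Here, serum-free SW-13 cultures were dosed up to 46 uM. Following 48 h, ATP-dependent luminescence (CellTiter-Glo) reported viable cells, and logistic modeling produced IC50 values.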

[9] = Cellular viability qHTS for adrenocortical cancer (ACC) cell line NCI-H295R (AID 1963990);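 note: 0% = DMSO only wells and -100% = full killing with cytotoxic reference compound; nearly all actives have a fitted effect of over 60% in size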
How it was run: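 Viability of NCI-H295R after 48 h of treatment (final up to 46 uM) measured through cellular ATP luminescence.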

[10] = Quantitative highthroughput screen to assess conditional lethalithy of SEM cells grown in Human Plasma-Like Medium with dialyzed fetal bovine serum (HPLM+ds) (AID 1963882); note: nearly all actives have a fitted effect of over 35% in size; note: potency is the fitted concentration of half-maximal effect; for Viability: series mostly up to about 46 µM
How it was run: as §1

[11] = Quantitative highthroughput screen to assess conditional lethalithy of SEM cells grown in RPMI1640 with unreated serum (RPMI+s) (AID 1963883); note: nearly all actives have a fitted effect of over 35% in size; note: potency is the fitted concentration of half-maximal effect;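 for Viability: 100% = DMSO wells and 0% = empty wells without cells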
How it was run: as §1

[12] = Quantitative highthroughput screen to assess conditional lethalithy of SEM cells grown in RPMI1640 with dialyzed fetal bovine serum (RPMI+ds) (AID 1963884)
How it was run: as §1

[13] = Quantitative highthroughput screen to assess conditional lethalithy of P12 Ichikawa cells grown in RPMI1640 with dialyzed fetal bovine serum (RPMI+ds) (AID 1963880); details: Potency: P12-Ichikawa viability
How it was run: as §1

[14] = Quantitative highthroughput screen to assess conditional lethalithy of NOMO1 cells grown in RPMI1640 with dialyzed fetal bovine serum (RPMI+ds) (AID 1963877);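 note: series mostly up to about 46 µM; 100% = DMSO control wells and 0% = empty wells; nearly all actives have a fitted effect of over 30% in size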
How it was run: as §1

O=C(Oc1ccc([N+](=O)[O-])cc1)N1CCN(Cc2cccc(Oc3ccccc3)c2)CC1
inactive: Potency [1] | Potency [4] | Potency [5] | Potency [6] | Potency [7]
active: Potency [2] 16.4 µM | Potency [3] 13.2 µM

N[C@@H]1C[C@H]1c1ccccc1
active: Potency [2] 16.6 µM | Potency [3] 11.9 µM and 3.72 µM
inactive: Potency [1] | activity (max response) [8] 6.98% | Potency [9]

Oc1ccc(Cl)cc1
inactive: Potency [1] | Potency [2] | Potency [3] | activity (max response) [8] 10.2% | Potency [9]

CC(C)(C)NCC(O)c1ccccc1Cl (stereo not given)
inactive: Potency [1] | Potency [2] | Potency [3] | activity (max response) [8] 3.76%

CC(Cc1ccc(O)cc1)NCC(O)c1cc(O)cc(O)c1 (stereo not given)
inactive: Potency [1] | Potency [2] | Potency [3] | activity (max response) [8] 10.9% | Potency [9]

O=P1(N(CCCl)CCCl)NCCCO1 (stereo not given)
active: Potency [6] 10.5 µM | Potency [10] 9.35 µM | Potency [11] 8.33 µM
inactive: Potency [1] | Potency [2] | Potency [3] | activity (max response) [8] 0.4% and 11% | Potency [9]

CCOC(=O)NC(O)C(Cl)(Cl)Cl (stereo not given)
inactive: Potency [1] | Potency [2] | Potency [3] | activity (max response) [8] 3.24% | Potency [9]

Cn1c(CCCC(=O)O)nc2cc(N(CCCl)CCCl)ccc21
inactive and 11.8 µM (active): Potency [2] | Potency [3]
inactive: Potency [1] | Potency [10] | Potency [9]

CC[N+]1(CCOC(=O)C(O)(c2ccccc2)c2ccccc2)CCCCC1
inactive: Potency [1] | Potency [2] | Potency [3] | activity (max response) [8] 4.14% | Potency [9]

O=C1CC[C@@]2(O)[C@H]3Cc4ccc(O)c5c4[C@@]2(CCN3CC2CC2)[C@H]1O5
inactive: Potency [1] | Potency [2] | Potency [3] | Potency [6] | Potency [10] | Potency [12] | Potency [9]

C=C1CC[C@@]2(O)[C@H]3Cc4ccc(O)c5c4[C@@]2(CCN3CC2CC2)[C@H]1O5
inactive: Potency [1] | Potency [2] | Potency [3] | activity (max response) [8] 2.67%

CN(C)CCc1ccc(O)cc1
inactive: Potency [1] | Potency [2] | Potency [3] | Potency [6] | Potency [13] | Potency [10] | Potency [11] | activity (max response) [8] -2.47%

CN[C@@H](C)[C@H](O)c1ccccc1
inactive: Potency [1] | Potency [2] | Potency [3] | activity (max response) [8] -4.49%

C[C@@H](N)[C@@H](O)c1ccccc1
inactive: Potency [1] | Potency [2] | Potency [3] | activity (max response) [8] 3.81% | Potency [9]

CCS(=O)(=O)C(C)(C)S(=O)(=O)CC
inactive: Potency [1] | Potency [2] | Potency [3] | activity (max response) [8] -10.9% | Potency [9]

CC(C)NCC(O)c1ccc([N+](=O)[O-])cc1 (stereo not given)
inactive: Potency [1] | Potency [2] | Potency [3] | activity (max response) [8] -6.95%

CC(O)CN1CCN(CC(=O)[O-])CCN(CC(=O)[O-])CCN(CC(=O)[O-])CC1.[Gd+3] (stereo not given)
inactive: Potency [1] | Potency [2] | Potency [3] | activity (max response) [8] 0.662%

CC[N+](CC)(CC)CC
inactive: Potency [1] | Potency [2] | Potency [3] | activity (max response) [8] 9.95%

CCN(CC)C(C)C(=O)c1ccccc1 (stereo not given)
inactive: Potency [1] | Potency [2] | Potency [3] | activity (max response) [8] 11.1%

C#CCN(C)[C@H](C)Cc1ccccc1
inactive: Potency [1] | Potency [2] | Potency [3] | Potency [4] | Potency [14] | Potency [6] | activity (max response) [8] 4.66% and -4.85% | Potency [9]

CCN(CC)CCOC(=O)C(O)(c1ccccc1)c1ccccc1
inactive: Potency [1] | Potency [2] | Potency [3] | activity (max response) [8] 1.88% | Potency [9]

CN1C(=O)CCS(=O)(=O)C1c1ccc(Cl)cc1 (stereo not given)
inactive: Potency [1] | Potency [2] | Potency [3] | Potency [4] | Potency [6] | Potency [7] | Potency [10] | Potency [11] | activity (max response) [8] 1.09% and -1.33% | Potency [9]

C[C@@H]1CN(C2CCC(C#N)(c3ccc(F)cc3)CC2)CC[C@]1(C(=O)O)c1ccccc1 (stereo not given in full)
inactive: Potency [1] | Potency [2] | Potency [3] | activity (max response) [8] -0.484% | Potency [9]

CC(CC(C(N)=O)(c1ccccc1)c1ccccc1)N(C)C (stereo not given)
inactive: Potency [1] | Potency [2] | Potency [3] | activity (max response) [8] 5.97% | Potency [9]

CCC(C)C(C)(COC(N)=O)COC(N)=O (stereo not given)
inactive: Potency [1] | Potency [2] | Potency [3] | activity (max response) [8] 2.89% | Potency [9]

C[C@H]1C(=O)O[C@@H]2CCN3CC=C(COC(=O)[C@](C)(O)[C@]1(C)O)[C@H]23
inactive: Potency [1] | Potency [2] | Potency [3] | activity (max response) [8] -4.54%
